In PubChem BioAssay AID2314 (National Center for Advancing Translational Sciences (NCATS), 2010) one finds max response data, which are given here for 93 compounds.

The whole screen tested about 300,000 compounds, of which about 37,000 (12%) were called active. The entries come from a sample that favours actives as a whole. A number with no mark means an inactive call. Rule as the data show it: active = max response mostly above about 13% (no sharp cut-off); inactive = mostly below about 14%.

A short description of the assay: Cycloheximide Counterscreen for Small Molecule Inhibitors of Shiga Toxin. Also: read at 38.3 µM for the half of the compounds with a filed dose; 0% is about no effect. The following applies: cell reporter, cycloheximide protein synthesis inhibition counterscreen; active compounds read high. For orientation: Counterscreens check selectivity or assay interference.
As to `Cn1c(=N)n(CC(O)c2cccs2)c2ccccc21` (stereo not drawn), the max response was -3.56%.
For the compound `O=C(Cn1c(=S)nc2ccccn21)N1CCc2ccccc2C1`, the max response was 22.4% (active).
To `Cc1ccc(NC2CCCN(C(=O)CCC3(C)CC3)C2)cc1C` (stereo not drawn) belongs 10.8%; to `O=C(NCC1CCC(C(=O)O)CC1)OCc1ccccc1` (stereo not drawn), -2.25%.
For `Cc1cccc([C@H]2[C@@H]3C=CC[C@@H](C)[C@@H]3C(=O)N2Cc2ccccc2)c1`, the max response was -6.21%.
To `COc1ccccc1OCCn1c(SCC(N)=O)nc2ccccc21` belongs -1.3%; to `N#Cc1nc(Cc2ccccc2)oc1NCCc1ccccc1`, 39.2% (active).
Regarding `Cc1[nH]nc(-c2ccc(OCc3cnn(-c4ccccc4)c3)cc2O)c1Oc1ccc(Cl)cc1`, the max response was 0.856%.
On to `CCOC(=O)c1c(C)[nH]c2c1-c1ccccc1C(=O)C2=O`, for which the max response is 12.4%.
As for `Cc1cc(C)cc(NS(=O)(=O)c2ccc(Oc3ncc(C(F)(F)F)cc3Cl)cc2)c1`, the figure is -3.33%.
To `CC(C)(C)OC(=O)NNc1c2ccccc2nc2ccccc12` belongs 11.3% (active).
To `CCCCOCCCNC(=O)c1ccccc1OCC` belongs -1.45%.
On to `COCCNC(=O)COc1ccc(C)c(C)c1`, for which the max response was 9.18%.
To `C/C(N)=C(/C#N)C(=O)COC(=O)c1cc(-c2ccccc2)nc2ccc(Br)cc12` belongs -2.32%; to `CC(C)(C)Nc1c(N)c(=O)oc2ccccc12`, -1.31%.
`O=C(NC(=S)Nc1cc(C(F)(F)F)ccc1N1CCOCC1)c1ccc(-c2cccc(Cl)c2)o1`: the max response was 12.2%.
As for `NC(=O)C1CCN(C(=O)/C(=C/c2ccco2)NC(=O)c2ccccc2)CC1`, the figure is -1.45%; as for `CCOc1ccccc1NC(=O)NC1CCCCCCC1`, 10.6%.
To `N=c1c2c3c(sc2nc2n1CCCCC2)CCCC3` belongs 15%.
To `CN1CCN(c2ccc([N+](=O)[O-])c(Sc3nc4ccccc4[nH]3)c2)CC1` belongs -2.61%; to `COc1ccc(NC(=O)Nc2cccc3cccnc23)cc1`, 55.8% (active).
As for `CCCCCCC12CCC(C(=O)O)(CC1)CC2`, the max response was -3.19%.
To `CCOC(=O)/C(C#N)=C/c1ccc(N2CCN(Cc3ccccc3)CC2)cc1` belongs 10.2% (active); to `O=C(NC(=S)N1CCc2ccccc21)c1ccco1`, 8.62%.
To `COc1ccc(C(=O)OCC(=O)NC(=O)CCSc2ccccc2)cc1` belongs 3.82%; to `CCOC(OCC)OCC`, 6.84%.
As for `Cc1ccc(C(=O)N/C(=C\c2ccc(F)cc2)C(=O)NCCN2CCOCC2)cc1`, the figure is -2.99%.
In the case of `Cc1ccc(-n2c(SCC(=O)Nc3ccc4c(c3)OCO4)nnc2-c2ccoc2C)cc1`, the max response is -6.42%.
To `CC(C)Cc1nnc(NC(=O)CN2C(=O)NC3(CCCCC3)C2=O)s1` belongs -1.99%.
As for `CCOc1cccc(/C=N/N2C(=O)CSC2=S)c1O`, the figure is 13.3% (active).
To `CC(C)Cc1ccc(C(C)C(=N)N)cc1` (stereo not drawn) belongs -2.08%.
With `COc1ccc(C(=O)Nc2ccc(C(=O)NCC3CCCO3)cc2)c(OC)c1OC` (stereo not drawn), the max response was -0.955%.
As for `O=C(Nc1ccc(F)cc1F)N1CCCN(CCOc2ccccc2)CC1`, the figure is -1.88%; as for `O=C1CC(c2ccccc2)=NN1c1ccc([N+](=O)[O-])cc1`, 17.2% (active).
As for `CC(C)c1ccc(N2CCN(C(=O)c3ccccc3NC(=O)/C=C(\C(=O)O)c3ccccc3)CC2)cc1`, the figure is 24.6%; as for `NC1=NC(=O)C(Cc2cccc(Cl)c2Cl)S1` (stereo not drawn), -1.63%.
To `Cc1ccc2nc(-c3ccncc3)cc(C(=O)Nc3ccc(OC(F)F)cc3)c2c1` belongs -4.25%; to `CC(C)(C)NC(=O)NCc1ccco1`, -1.96%; to `Cc1cc(C)n2nc(C(=O)N(C)C(c3ccccc3)c3ccccc3)nc2n1`, -3.94%.
Take `CN(C)/C=N/c1cc(=O)n(C)c(=O)n1CC1CC1`: the max response is -3.74%.
To `COc1ccc(CCNC(=S)N2CCN(S(=O)(=O)c3ccc(Cl)cc3)CC2)cc1` belongs -4.46%; to `Cc1ccc(C(=O)N/C(=C/C=C/c2ccccc2)C(=O)NCc2ccco2)cc1`, 13.9% (active).
As for `CCCNCc1cc(OCC)c(OCC(=O)Nc2ccccc2)cc1Br`, the figure is -0.891%.
As for `CC(C)(C)n1nc2c(c1NC(=O)c1cc3ccccc3o1)CSC2`, the figure is 9.15%; as for `COc1ccc(Br)cc1/C=N/Nc1ccc(Cl)c(C(=O)O)c1`, 7.13%; as for `O=C1CSC(=S)N1c1ccc(Cl)c(Cl)c1`, 3.61%.
`CCOC(=O)c1sc(-c2cccc([N+](=O)[O-])c2)cc1N`: the max response was 19% (active).
To `CCN(CC)CCN(C(=O)c1ccc(N2C(=O)CCC2=O)cc1)c1nc2cc3c(cc2s1)OCO3` belongs 14.3%; to `Cc1cccc(NC(=S)NC23CN4CN(CN(C4)C2)C3)c1`, 0.709%; to `COC(=O)CCCCCN1C(=O)NC(c2ccc(-c3ccccc3)cc2)C(C(=O)OCc2ccccc2)=C1C` (stereo not drawn), -3.62%.
As for `COc1ccc(S(=O)(=O)N2CCOCC2)cc1C(=O)Nc1nc2ccccc2s1`, the figure is 8.09%.
To `CCCc1cc(C(=O)Nc2ccc(C(=O)OC)cc2)cs1` belongs 18.2% (active).
On to `CCCn1cc(S(=O)(=O)c2ccc(C)cc2)c(=O)c2cc(OCC)ccc21`, for which the max response was -2.9%.
On to `Cc1cccc(NC(=O)N2CCCCCC2)c1C`, for which the max response is 8.83%.
To `OC(COc1ccc2ccccc2c1)Cn1cncn1` (stereo not drawn) belongs 8.69%.
As for `CC(OC(=O)c1ccccc1N1C(=O)C2C3CCC(C3)C2C1=O)C(=O)c1ccccc1` (stereo not drawn), the figure is -0.595%.
To `COc1cc(CO)ccc1OCC(=O)Nc1cccc2ccccc12` belongs -2.19%.
In the case of `Cc1nc(N)sc1N=Nc1c(C)n(C)n(-c2ccccc2)c1=O`, the max response was -1.65%.
To `COC1=C(N2CCOCC2)C(=O)c2ccccc2C1=O` belongs 0.793%; to `O=c1c2ccccc2nc2n1C(CSCc1cccc(C(F)(F)F)c1)CS2` (stereo not drawn), 1.18%; to `CCOc1ccc(NCCC(=O)c2ccc3c(c2)OCO3)cc1`, 14.4% (active).
With `C=CCn1c(-c2ccccc2OCC)n[nH]c1=S`, the max response was 5.03%.
To `CC(=O)Nc1cccc(/C(C)=N/NC(=O)c2ccccc2Cl)c1` belongs 8.8%; to `COc1ccc(C(=O)NCc2cn3ccccc3n2)cc1`, -1.44%; to `Cc1ccc(NC(=O)CN(C)C(=O)c2ccc(Br)o2)cc1`, -4.89%.
To `CCOC(=O)N1CCN(S(=O)(=O)c2ccc(-n3cnnn3)cc2)CC1` belongs -0.729%.
To `CCOC(=O)C1(CCOc2ccccc2)CCN(Cc2cc(OC)cc(OC)c2)CC1` belongs -1.48%.
As to `CSc1ncccc1C(=O)NC1CCCCCC1`, the max response was 19.5%.
As for `O=C(N/N=C/c1ccc([N+](=O)[O-])cc1)C(=O)N1CCCC1`, the figure is -0.79%; as for `COc1cccc(OCCCN2CCCCCC2)c1`, 10.5%.
With `O=C(CN1CCN(CC(=O)Nc2ccc3c(c2)OCO3)CC1)Nc1ccc(F)cc1`, the max response is -2.15%.
As for `COc1ccc(C(=O)NC(=S)Nc2ccc(N3CCCC3)cc2)cc1OC`, the figure is -0.974%; as for `CCCCN(C)CCCNC(=O)c1cc(-c2cccs2)nc2ccccc12`, -4.95%; as for `O=c1c2ccccc2ncn1CCCCOc1ccccc1F`, 1.24%.
To `C[C@@H]1C(c2ccc(F)cc2)=NN(c2ccc(Br)cc2)[C@H]1C(=O)N1CCOC1=O` belongs -1.82%.
As for `O=C(NNC(=O)C1CCN(c2ncccn2)CC1)c1ccccc1`, the figure is -2.14%; as for `O=S(=O)(/C=C/c1ccccc1)NCCc1ccccn1`, 10.5%; as for `CC(=O)c1ccc(NC(=O)Cn2c(=O)oc3ccccc32)cc1`, 0.709%.
Turning to `COc1ccc(CNC(=O)c2ccc3oc(C(C)C)nc3c2)cc1`, the max response was 43.8% (active).
As for `CCc1cc(=O)oc2cc(C)cc(OCC(=O)N3CCC[C@@H]3C(=O)O)c12`, the figure is -2.38%; as for `COc1ccc(CCNC(=O)C(=O)NCc2ccccc2C)cc1OC`, -2.75%.
For the compound `CC(C)(C)C1CCC(OC(=O)CCC(=O)Nc2ccccc2)CC1` (stereo not drawn), the max response was 4.12%.
To `O=C(Nc1ccc(C2CC2(Cl)Cl)cc1)c1cccc([N+](=O)[O-])c1` (stereo not drawn) belongs 40.2% (active); to `Cc1c(C(=O)N2CCCC2)c(S(=O)(=O)NCC(C)c2ccccc2)c(C)n1C` (stereo not drawn), -6.59%; to `C=C(C)CSc1nnc(-c2ccc(C)cc2)n1N`, 37.8% (active).
As for `CCCCNC(=O)N(O)C1N(/N=C/c2ccc(N(C)C)cc2)C(=S)SC1(C)C` (stereo not drawn), the max response was -1.87%.
As for `Cc1ccc(S(=O)(=O)/N=C(\N)c2ccc(F)cc2)cc1`, the figure is 6.04%.
As for `CC1CCN(CC(=O)Nc2nccs2)CC1`, the figure is -2.21%; as for `O=C(NC1CCCCCCC1)c1cccs1`, 34% (active).
To `NC(=O)c1oc2ccccc2c1NC(=O)CS(=O)(=O)c1ccccc1` belongs 14.9%.
`Cc1ccccc1N/N=C/c1ccc(N2CCOCC2)cc1`: the max response was 21.1% (active).
To `COc1ccc(Nc2nc(NCc3ccco3)nc(N/N=C/c3ccccc3Cl)n2)cc1` belongs 16.9% (active); to `CCC(=O)N1c2ccc(S(=O)(=O)CCC(=O)N3CCN(c4ccccc4)CC3)cc2CC1C` (stereo not drawn), -1.91%.
